Shown are actives, neighbours in structure and some others; about 0.86% of the full set was active somewhere.
NS1 function inh: influenza NS1 inhibition; Potency, µM (highest dose often 46.1 µM), inactives show at the highest dose activity, positive = more growth; hit rate 0.4% among 270,000; calls by dose curve; further: potency means the concentration at half of the fitted maximal effect; actives are rising curves; nearly all actives have a fitted effect of over 50% in size
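S. cerevisiae expressing influenza A NS1, grown in glucose, washed, then diluted 1:100 into pH 6.0 -URA galactose medium with 23 nl compound. Growth recovery read as OD600; NS1-free strain serves as control.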
AMA1-RON2 inh: AMA1-RON2 (P. falciparum) interaction inhibition; AlphaScreen AMA1-biotinylated RON2 peptide binding; Potency, µM (highest dose often 58.2 µM), without a hit: at the highest dose activity change, negative = inhibition, actives largely listed as inhibitors; hit rate 0.2% among 360,000;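 further: potency means the concentration at half of the fitted maximal effect; 0% = vehicle wells and -100% = peptide control; nearly all actives have a fitted effect of over 45% in size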
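AMA1 (3D7) with his tag at 25 nM final met compounds first, then biotinylated RON2 peptide at 25 nM; detection used donor plus acceptor beads, 10 µg/mL apiece, read by AlphaScreen after 30 min at room temperature.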
AmpC no deterg: blocks E. coli AmpC beta-lactamase in detergent-free assay; AID 485341; P00811; hit rate 0.52% among 330,000; AmpC nitrocefin hydrolysis, absorbance 480 nm, 0.0001% Triton; Potency, µM (titrated, usually from 57.1 µM), for the others: at the highest dose activity change, negative = inhibition, actives largely listed as inhibitors;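 further: potency means the concentration at half of the fitted maximal effect; plate controls were no compound for no effect and no enzyme for full effect; nearly all actives have a fitted effect of over 20% in size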
Target sequence (P00811 whole entry, looked up): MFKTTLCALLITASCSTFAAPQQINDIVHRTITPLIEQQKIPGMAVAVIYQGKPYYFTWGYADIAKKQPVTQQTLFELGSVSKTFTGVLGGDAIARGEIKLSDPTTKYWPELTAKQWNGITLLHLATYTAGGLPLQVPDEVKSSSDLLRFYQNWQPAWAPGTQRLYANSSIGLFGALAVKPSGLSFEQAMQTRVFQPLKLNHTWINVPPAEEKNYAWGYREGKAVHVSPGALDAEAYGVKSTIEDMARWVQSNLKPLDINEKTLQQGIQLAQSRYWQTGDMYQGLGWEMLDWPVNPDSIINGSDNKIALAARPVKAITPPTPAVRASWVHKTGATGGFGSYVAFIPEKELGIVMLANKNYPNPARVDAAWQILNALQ
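AmpC (5.3 nM in the dispensed reagent) in 20 mM phosphate pH 7.0 with 0.01% (detergent screen) or 0.0001% Triton X-100 was preincubated with compounds for 15 min at room temperature. Nitrocefin was then added from an 800 uM solution, and hydrolysis was followed at 480 nm.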
AmpC inh detg: AmpC beta-lactamase inhibition with detergent present | P00811 | AmpC hydrolysis of nitrocefin, absorbance 480 nm, 0.01% Triton | Potency, µM (top dose mostly 114 µM), inactives show at the top dose activity change, negative = inhibition, actives largely listed as inhibitors | hit rate 0.041% among 370,000 | AID 485294;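 further: potency means the concentration at half of the fitted maximal effect; 0% = no-compound wells and -100% = no-enzyme wells; nearly all actives have a fitted effect of over 25% in size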
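20 mM phosphate pH 7.0 + 0.01% (detergent screen) or 0.0001% Triton X-100; 5.3 nM AmpC reagent; cpd preinc 15 min RT; nitrocefin (800 uM stock) to start; A480 q20 s × 4 min; Activity was normalised to no-enzyme and no-compound control wells.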
Flu NS1 inh: influenza NS1 function inhibition validation | 1,400 tested, under 10 active | activity change, negative = inhibition, % at 32.9 µM | influenza NS1 function cell assay, 15-point titration | shares compounds with NS1 function inh; calls by dose curve; further: 0% is about no effect
Flu PR8 replic: influenza virus titer reduction, NS1 project; MDCK infected influenza A/PR/8/34, virus titer TCID50; hits give low values; shares compounds with NS1 function inh; virus titer (log TCID50), log10 TCID50 at 5 µM; hit rate 30% among 95; AID 504647; call rule not given here
* hit, by the source's call; [ ] = dose if it differs, or a comment. Unless noted, the call rests on the fitted dose curve; in most records, active means well fitted curve in the direction sought with a large enough effect; inconclusive means small, poorly fitted or top-dose-only effect, or another doubt; inactive means no such curve, though single readings can be large; an effect the other way counts as inactive or inconclusive.

Screening Cc1cc(Nc2ccc(O)cc2)ccc1N returned AmpC no deterg -22.2% and AmpC inh detg 4.7%.
Screening O=C(/C=C/c1cccc(O)c1)c1cccnc1 returned AMA1-RON2 inh 7.5%, AmpC no deterg -18.4% and AmpC inh detg 0.4%.
COc1ccc(-c2c(-c3ccc(C#N)cc3)oc(=O)c3cc(OC)c(OC)cc23)cc1 was read as AMA1-RON2 inh 17.9% and AmpC no deterg 39.9%.
For C/C(=N\NS(=O)(=O)c1ccccc1)c1ccccc1 the results were NS1 function inh -6.6%, AMA1-RON2 inh 11.5%, AmpC no deterg -20.6% and AmpC inh detg 0.3%.
CCOc1ccc(-c2cc3c(=O)n(Cc4nc(-c5ccccc5OCC)oc4C)ccn3n2)cc1Cl was read as AmpC inh detg 2.9%.
`Cc1ccc(C)c(N2CCN(C(=O)C3CCN(S(=O)(=O)c4cccc5nsnc45)CC3)CC2)c1` gave NS1 function inh inconclusive, AMA1-RON2 inh -7.8%, AmpC no deterg 63.2%, AmpC inh detg 3.2%, Flu NS1 inh -13.8 and Flu PR8 replic 8.5.
`COC(=O)CCCNC(=O)CN1CC(c2ccccc2)CC1=O` (stereo not given) gave NS1 function inh inconclusive, AMA1-RON2 inh 11.6%, AmpC no deterg -9.7%, AmpC inh detg inconclusive and Flu NS1 inh 5.4.
For CC(C)(CO)NC(=O)C12CC3CC(CC(Br)(C3)C1)C2 the results were NS1 function inh 2.5%, AMA1-RON2 inh -0.3%, AmpC no deterg -1.2% and AmpC inh detg -9.8%.
CCOC(=O)c1ccc(S(=O)(=O)NCC(c2ccc(N(C)C)cc2)c2c[nH]c3ccccc23)cc1 (stereo not given) was read as NS1 function inh 8.91µM*, AMA1-RON2 inh 14.1µM*, AmpC no deterg -31.9%, AmpC inh detg -14.7% and Flu NS1 inh inconclusive.
For CN(C)CCCNc1ncnc2nc[nH]c12 the results were NS1 function inh 2.8%.
For Cc1ccc(NC(=S)N2CCN(Cc3ccccc3)CC2)c(C)c1 the results were NS1 function inh inconclusive, AMA1-RON2 inh -11.9%, AmpC no deterg 32.3%, AmpC inh detg -10.8% and Flu NS1 inh -16.0.
For Cc1nc(N)c(C#N)c(-c2ccccc2)c1C the results were NS1 function inh -6.2%, AMA1-RON2 inh 8.0%, AmpC no deterg -22.8% and AmpC inh detg inconclusive.
For CCCCn1c(SCCN2CCCCC2)nc2c1c(=O)n(C)c(=O)n2C the results were AMA1-RON2 inh 20.1%.
`CC(C)(C)C(=O)Nc1ccc(C(=O)Nc2cccc(Oc3ccc(C(=O)O)c(C(=O)O)c3)c2)cc1` gave NS1 function inh 11.2µM*, AMA1-RON2 inh 0.7%, AmpC no deterg -22.4%, AmpC inh detg -4.9% and Flu NS1 inh 29.4.
For Cc1cccc(NC(=O)C2CCCN(c3nc(C)cc(C)n3)C2)c1 (stereo not given) the results were NS1 function inh 8.91µM*, AMA1-RON2 inh 1.2%, AmpC no deterg 8.8%, AmpC inh detg -7.3% and Flu NS1 inh 1.3.
Screening N#Cc1ccc2c(c1)C[C@]1(c3ccsc3)Oc3c(c(=O)oc4ccc(F)cc34)C2O1 returned NS1 function inh 14.8%, AmpC no deterg inconclusive and AmpC inh detg inconclusive.
For O=C(COc1ccc(F)cc1Cl)Nc1cc(S(=O)(=O)N2CCOCC2)ccc1N1CCCCC1 the results were NS1 function inh 3.55µM*, AMA1-RON2 inh -21.2%, AmpC no deterg 0.4%, AmpC inh detg 8.1% and Flu NS1 inh -36.0.
Screening O=C(Nc1ccc(Cl)c(Cl)c1)Nc1cc(S(=O)(=O)N2CCOCC2)ccc1N1CCCC1 returned NS1 function inh 11.2µM*, AMA1-RON2 inh -10.0%[11.6 µM], AmpC no deterg -19.1%, AmpC inh detg inconclusive and Flu NS1 inh 6.8.
`Cc1ccccc1C(=O)Nc1cccc(C(=O)Nc2ccccc2C(=O)O)c1` gave NS1 function inh 11.2µM*, AMA1-RON2 inh 0.6%, AmpC no deterg -19.6%, AmpC inh detg -6.1% and Flu NS1 inh 14.0.
`Cc1nnc(-c2cccc(Br)c2)c2cn(-c3cccc(Br)c3)nc12` gave NS1 function inh 8.91µM*, AMA1-RON2 inh inconclusive, AmpC no deterg 2.1%, AmpC inh detg -1.9% and Flu NS1 inh 0.7.
For CCC(CC)c1nnc(NC(=O)c2cccc(S(=O)(=O)N3CCc4ccccc43)c2)s1 the results were NS1 function inh 8.91µM*, AMA1-RON2 inh 16.5%, AmpC no deterg -11.5%, AmpC inh detg inconclusive and Flu NS1 inh -0.5.
For N#CCCN1CCN(S(=O)(=O)c2ccc(S(=O)(=O)N3CCCCCC3)cc2)CC1 the results were NS1 function inh 0.2%, AMA1-RON2 inh 16.9%, AmpC no deterg -8.6% and AmpC inh detg inconclusive.
Screening CCCOc1ccc(-c2nc(-c3ccc(N)cc3)cs2)cc1 returned NS1 function inh 12.6µM*, AmpC no deterg 22.1%, AmpC inh detg -1.7% and Flu NS1 inh 4.0.
Screening O=C(COC(=O)C12CC3CC(CC(Br)(C3)C1)C2)Nc1c(F)cccc1F returned AMA1-RON2 inh -3.3% and AmpC no deterg -29.1%.
`CC(=O)c1ccc(NS(=O)(=O)c2cccc(C(=O)Nc3ccccc3C(=O)O)c2)cc1` gave NS1 function inh 12.6µM*, AMA1-RON2 inh -1.3%, AmpC no deterg -31.2%, AmpC inh detg -17.8% and Flu NS1 inh 31.2.
O=C(/C=C/c1cccnc1)c1cccc(O)c1 was read as NS1 function inh inconclusive, AMA1-RON2 inh -21.1%, AmpC no deterg -23.5%, AmpC inh detg -12.0% and Flu NS1 inh inconclusive.
O=C1CS(=O)(=O)N(Cc2cccc(F)c2)c2ccc(Br)cc21 was read as AMA1-RON2 inh 7.3%, AmpC no deterg -48.4% and AmpC inh detg 12.1%.
`CC(=O)OC1C2CCCC1C(N1CCCC1)CC2` (stereo not given) gave NS1 function inh inconclusive, AMA1-RON2 inh 1.9%, AmpC no deterg -6.2%, AmpC inh detg 5.2% and Flu NS1 inh -0.1.
For Nc1nc(SCc2ccccc2Cl)nc2nc3c(cc12)CCCC3 the results were NS1 function inh 4.0%, AMA1-RON2 inh 31.4%, AmpC no deterg -27.5% and AmpC inh detg -0.9%.
`Cc1cccc(N2C(=O)NC(=O)C3(Cc4cc(C)ccc4N(C)C3)C2=O)c1` (stereo not given) gave NS1 function inh 4.47µM*, AMA1-RON2 inh 2.9%, AmpC no deterg -31.4%, AmpC inh detg inconclusive and Flu NS1 inh 13.1.

Assay outcomes (PubChem BioAssay)
